High-throughput results from PubChem.
FLuc counter: qHTS profiling assay for firefly luciferase inhibitor/activator using purifed enzyme and Km concentrations of substrates (counterscreen for miR-21 project); Luciferin 4-monooxygenase (Photinus pyralis), P08659; purified FLuc, Km substrates, luminescence inhibition; Potency, µM (highest dose often 57.5 µM), actives largely listed as inhibitors; hit rate 6.9% among 360,000; AID 588342, 2011; further: nearly all actives have a fitted effect of over 55% in size
Target sequence (P08659 whole entry, looked up): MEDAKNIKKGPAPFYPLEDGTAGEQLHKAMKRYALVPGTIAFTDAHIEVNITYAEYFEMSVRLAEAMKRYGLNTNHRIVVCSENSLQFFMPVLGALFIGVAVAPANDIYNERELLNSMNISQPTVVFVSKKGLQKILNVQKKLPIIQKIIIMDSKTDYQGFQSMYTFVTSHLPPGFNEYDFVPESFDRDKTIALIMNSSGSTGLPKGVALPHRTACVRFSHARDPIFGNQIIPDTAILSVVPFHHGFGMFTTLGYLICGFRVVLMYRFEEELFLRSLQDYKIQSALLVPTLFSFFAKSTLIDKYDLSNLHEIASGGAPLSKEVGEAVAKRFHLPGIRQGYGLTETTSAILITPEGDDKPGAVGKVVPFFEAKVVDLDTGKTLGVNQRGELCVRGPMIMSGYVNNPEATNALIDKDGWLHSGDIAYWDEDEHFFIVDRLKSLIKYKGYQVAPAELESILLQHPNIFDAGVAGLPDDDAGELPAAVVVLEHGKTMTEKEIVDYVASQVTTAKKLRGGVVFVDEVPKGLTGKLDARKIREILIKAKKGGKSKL
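Purified P. pyralis luciferase, 10 nM final, with Km-level 10 uM D-luciferin and 10 uM ATP in 50 mM Tris acetate pH 7.5, 10 mM Mg acetate, 0.01% Tween-20, 0.05% BSA; 6-point qHTS titration about 60 µM downward; luminescence read.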
NPC1 prom act: qHTS Assay for NPC1 Promoter Activators. hit rate 2.4% among 320,000. Potency, µM (top dose mostly 9.22 µM), actives largely listed as activators. Huh7 NPC1 promoter luciferase reporter, 24 h; further: nearly all actives have a fitted effect of over 60% in size
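Compounds in DMSO were transferred onto Huh7 NPC1-luciferase reporter cells pre-incubated 2 h; after 24 h at 37 °C, Amplite reagent was dispensed and luminescence recorded 10 min later.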
ELG1 repair inh: qHTS screen for small molecules that inhibit ELG1-dependent DNA repair in human embryonic kidney (HEK293T) cells expressing luciferase-tagged ELG1; AID 504467, 2011; HEK293T ELG1-luciferase reporter, luminescence, 16 h; DNA damage induced by 5-fluorouridine; hit rate 2.3% among 330,000; Potency, µM (series often up to 46.1 µM), usual class: inhibitors; further: nearly all actives have a fitted effect of over 55% in size
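5-Fluorouridine DNA damage + compound/DMSO, 2,000 cells/well, 16 h, 37 °C/5% CO2. ONE-Glo, 30 min RT, luminescence. Readout = decrease in reporter signal.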
Rab9 prom act: qHTS Assay for Rab9 Promoter Activators; Huh7 Rab9 promoter-luciferase reporter, luminescence, 24 h; hit rate 2.8% among 320,000; Potency, µM (highest dose often 9.22 µM), actives largely listed as activators; AID 485297, 2010; further: nearly all actives have a fitted effect of over 60% in size
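Rab9 promoter-driven luciferase in stably transfected Huh7 cells; 1500 cells/well rested 2 h, exposed to compound in DMSO for 24 h at 37 °C, 5% CO2. Luminescence read 10 min after adding luciferase reagent at ambient temperature.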
ELG1 genotoxic: qHTS screen for small molecules that induce genotoxicity in human embryonic kidney (HEK293T) cells expressing luciferase-tagged ELG1; HEK293T ELG1-luciferase reporter, luminescence, 16 h; Potency, µM (series often up to 46 µM), actives largely listed as activators; hit rate 1.3% among 330,000; further: nearly all actives have a fitted effect of over 60% in size
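Screening used a luciferase reporter fused to human ELG1 in HEK293T cells. Luminescence was read on a CCD plate imager after 16 hr exposure and 30 min ONE-Glo incubation.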
SMN2 splice enh: qHTS Assay for Enhancers of SMN2 Splice Variant Expression; HEK293 SMN2-luciferase splicing reporter, luminescence, 30-36 h; Potency, µM (series often up to 46.1 µM), usual class: activators; hit rate 2.8% among 210,000; AID 1458, 2008; further: nearly all actives have a fitted effect of over 55% in size
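qHTS luciferase splicing reporter: luminescence rises when SMN2 exon 7 is included in transfected HEK293 cells. Compound exposure lasted 30-36 h at 37C, with 4.5 mM final sodium butyrate as control, followed by a ONE-Glo read.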
Of the large screens only hits and unclear results are named; the others gave an inactive call. In the library only some 9.3% were active in any assay of this set; here they are far more common. The call rests on the fitted dose curve; in most records, active means well fitted curve in the direction sought with a large enough effect; inconclusive means small, poorly fitted or top-dose-only effect, or another doubt; inactive means no such curve, though single readings can be large; an effect the other way counts as inactive or inconclusive.

CCOc1cc(C(=O)Nc2ccc(N3CCN(S(C)(=O)=O)CC3)cc2)cc(OCC)c1OCC	none (no result: SMN2 splice enh)
CCOC(=O)C1=C(N)Oc2c(oc(CO)cc2=O)C1c1ccc(F)c(F)c1 (stereo unspecified)	none (no result: SMN2 splice enh)
Cc1cc(Cl)c(S(=O)(=O)N2CCN(c3ccccn3)CC2)cc1OCC(=O)NC1CCCCC1	ELG1 repair inh 21µM (no result: SMN2 splice enh)
COc1ccc(/C=C/C(=O)Nc2ccc3nc4n(c(=O)c3c2)CCCC4)cc1	ELG1 repair inh inconclusive (no result: SMN2 splice enh)
CCc1ccc(/C=C2/Sc3ccccc3N(CC(=O)NCC3CCCO3)C2=O)cc1 (stereo unspecified)	FLuc counter 19µM, ELG1 repair inh 13µM (no result: SMN2 splice enh)
CC(C)[C@H](NC(=O)c1ccco1)C(=O)N(C)Cc1ccc(C(F)(F)F)cc1	none (no result: SMN2 splice enh)
COc1ccc(NC(=O)CC2Nc3cccc4cccc(c34)NC2=O)cc1 (stereo unspecified)	ELG1 repair inh 23µM
CCC1SC(=NC(=O)c2ccc(Cl)c(Cl)c2)NC1=O (stereo unspecified)	FLuc counter 24µM, ELG1 repair inh inconclusive, ELG1 genotoxic inconclusive, SMN2 splice enh inconclusive
NS(=O)(=O)c1ccc(NCc2ccccc2OCc2ccc(F)cc2)cc1	ELG1 repair inh inconclusive
COc1ccc(C(=O)N(CCc2ccccc2)Cc2ccccc2)c(OC)n1	ELG1 repair inh inconclusive (no result: SMN2 splice enh)
Cc1ccc(-c2csc(NC(=O)/C=C/c3cccs3)n2)cc1C	FLuc counter inconclusive, ELG1 repair inh inconclusive
O=C(Nc1ccc(C2SCCS2)cc1)c1ccccc1	FLuc counter 0.85µM, NPC1 prom act 1.1µM, ELG1 repair inh inconclusive, Rab9 prom act 1.4µM, ELG1 genotoxic inconclusive (no result: SMN2 splice enh)
O=C(COC(=O)c1ccccc1Cc1ccccc1)Nc1ccc(SC(F)F)cc1	FLuc counter 6µM, NPC1 prom act inconclusive, ELG1 repair inh inconclusive, Rab9 prom act 2.8µM, ELG1 genotoxic inconclusive (no result: SMN2 splice enh)
COc1ccc(O)cc1	none (no result: FLuc counter, NPC1 prom act, Rab9 prom act)
COc1ccc(-n2nc3c(N4CCC(C(=O)NCc5cccc(C)c5)CC4)nnc(C)c3c2C)cc1	ELG1 repair inh 18µM, ELG1 genotoxic inconclusive (no result: SMN2 splice enh)
CCCCC(=O)Nc1nc(C)c(-c2csc(Nc3cc(Cl)ccc3OC)n2)s1	ELG1 repair inh inconclusive
Cc1ccc2nc(N/N=C\c3cccc(C)n3)cc(C)c2c1	none (no result: FLuc counter, NPC1 prom act, ELG1 repair inh, Rab9 prom act, ELG1 genotoxic)
COc1ccc(/C=C/C(=O)c2oc3ccc(F)cc3c2C)cc1	FLuc counter 9.5µM, ELG1 repair inh inconclusive
CC(C)(C)n1cnc2cc(NC(=O)c3cccs3)ccc21	FLuc counter 7.6µM, NPC1 prom act 2.5µM, ELG1 repair inh inconclusive, Rab9 prom act 1.3µM, ELG1 genotoxic inconclusive, SMN2 splice enh 13µM
O=C(NCC(O)c1ccccc1)c1ccccc1 (stereo unspecified)	FLuc counter 21µM, NPC1 prom act 2.8µM, ELG1 repair inh inconclusive, Rab9 prom act 4µM, ELG1 genotoxic inconclusive (no result: SMN2 splice enh)
Cc1cccc(NC(=O)NCC(c2ccc(F)cc2)N2CCN(C)CC2)c1 (stereo unspecified)	FLuc counter inconclusive, ELG1 repair inh inconclusive (no result: SMN2 splice enh)
O=C(COc1ccccc1[N+](=O)[O-])N/N=C/c1cccc(OC(=O)c2ccc3c(c2)OCO3)c1	ELG1 repair inh inconclusive, ELG1 genotoxic inconclusive, SMN2 splice enh inconclusive
COc1ccc(C(=O)NCC(=O)N/N=C/C(C)=C/c2ccccc2)cc1OC	FLuc counter 17µM
CCOc1ccc(-n2nc3ccc(N)cc3n2)cc1	FLuc counter 0.757µM, NPC1 prom act inconclusive, ELG1 repair inh inconclusive, ELG1 genotoxic inconclusive (no result: SMN2 splice enh)
O=C(O)c1cc(-c2ccc(/C=C3\NC(=O)N(c4ccccc4)C3=O)o2)ccc1Cl	FLuc counter inconclusive (no result: SMN2 splice enh)
COc1ccccc1/C=N/N(C(C)=O)c1nc(-c2ccc(F)cc2)cs1	NPC1 prom act inconclusive, ELG1 repair inh inconclusive, Rab9 prom act 6.31µM, ELG1 genotoxic inconclusive, SMN2 splice enh inconclusive
